A number with no mark means an inactive call. The source made the active and inactive calls.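 How the source made its calls, unless noted: active means inhibition above 50%; inactive means the rest.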
Experiment: antimalarial activity against Dd2 strain (AID 2302;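 active means growth inhibition above 50% at the single 2 µM test dose, taken to imply half-maximal potency below 2 µM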;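 further: 0% = DMSO untreated growth and 100% = chloroquine plus artemisinin killed control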)
Details: P. falciparum Dd2 in RBCs, LDH growth readout, 72 h; at 2 µM; stronger effect = higher value

Compound	growth inhibition
COc1cc(OC)c2c(c1Cl)O[C@]1(C2=O)C(=O)C(Cc2ccccc2)(Cc2ccccc2)C(=O)C[C@H]1C	45%
CCC(CN1C(=O)C(c2ccccc2)(c2ccccc2)N=C1N)c1ccccc1 (stereo not given)	98% (active)
Cc1cc(N[C@@H](Cc2ccccc2)C(=O)NCc2cccc(F)c2)nc(Nc2ccccc2)n1	92% (active)
Fc1ccc2c(NN=Cc3ccccc3)ccnc2c1	99% (active)
CC(C)CCNC(=O)C1Cc2c([nH]c3cc(Br)ccc23)C2(CCN(CCc3ccccc3)CC2)N1 (stereo not given)	48%
Cc1cccnc1CNc1nccc2c(C)c(C)[nH]c12	28%
CC(C)(C)c1ccc(CN2CCC(NC(=O)c3ccc(-c4cccc(Cl)c4)s3)CC2)cc1	47%
O=C(/C=C/c1ccc(Cl)c(Cl)c1)N1CCC(CNCc2cccc3cc[nH]c23)CC1	14%
Cc1cccc2[nH]c(-c3cccc(-c4ccc(NC(=O)c5cccc(C(N)=O)c5)cc4)c3)nc12	61% (active)
CCN1CCN(CCCNc2ccnc3cc(Cl)ccc23)CC1	77% (active)
Cc1cc(-c2cccc(CNC3CCN(C)CC3)c2)ccc1S(=O)(=O)NC1CCC1	96% (active)
CCOc1c(CNCCCNc2cc(=O)c3ccccc3[nH]2)cc(Br)cc1OC	18%
CCCCCCCCCc1c(C)[nH]c2ccccc2c1=O	96% (active)
COc1ccc2nccc([C@@H](O)CN3CCC(NCc4cn5cc(F)ccc5n4)CC3)c2c1	5%
CCCN1CCN(Cc2ccc(C(=O)Nc3ccc(Cl)cc3)cc2)CC1	14%
Cc1ccc(NC(=O)Nc2ccc(Cn3ncc(N4CCCNCC4)c(Cl)c3=O)cc2)cc1	13%
COc1ccc(-c2nc(NC(=O)CSc3ccc([N+](=O)[O-])cc3)sc2C)cc1	100% (active)
CC(=O)N(Cc1nc(-c2cc(Cl)c(Cl)s2)cs1)c1c(C)cccc1C	95% (active)
COc1cc(CNc2ccc(N3CCCC3)cc2)cc(Cl)c1OC	94% (active)
CC(C)(C)C(Cn1ccnc1)NCc1cn[nH]c1-c1ccc(-c2ccccc2)cc1 (stereo not given)	69% (active)

Compound	growth inhibition
CCCCCN1CCCC(CNS(=O)(=O)c2ccc(C(=O)Nc3ccc(C(F)(F)F)cc3)cc2)C1 (stereo not given)	-9%
Oc1ccc2[nH]c(-c3ccc(OC(F)(F)F)cc3)nc2c1CNC1CCCC1	97% (active)
COc1ccc2nccc([C@@H](O)CN3CCC(NCc4cc5cc(Cl)ccc5[nH]4)CC3)c2c1	64% (active)
COC[C@H]1CCCN1Cc1ccc(-c2ccc(-c3nc4ccccc4[nH]3)s2)cc1	58% (active)
CN(C)c1ccc(-c2csc(C(=O)NC3CCN(Cc4ccc(C(C)(C)C)cc4)C3)c2)cc1 (stereo not given)	50% (active)
Cc1[nH]c(C)c(-c2ccc(-c3ccc(OC(F)(F)F)cc3)nc2)c(=O)c1Cl	95% (active)
COc1ccc(CN2CCCN(Cc3cccc(C(=O)Nc4ccc(C)c(F)c4)c3)CC2)cc1	10%
Cc1cc(N[C@@H](CC(C)C)C(=O)NCCOc2ccccc2)nc(NCC2CCCCC2)n1	53% (active)
COc1cc(OC)cc(C(=O)Nc2nc(-c3ccccn3)cs2)c1	72% (active)
CN(C)c1ccc(-c2ccc(C(=O)NC3CCN(Cc4cccc(C(F)(F)F)c4)CC3)s2)cc1	77% (active)
COc1ccc(OCC(=O)Nc2nc(-c3ccc(OC)cc3)c(C)s2)cc1	87% (active)
Cc1cc(N[C@@H](Cc2ccccc2)C(=O)Nc2ccccc2)nc(NCCc2ccccn2)n1	50% (active)
CCN(CCCN1CCCCC1)c1cc(C)nc(Nc2ccc(Br)cc2F)n1	24%
CN=C(NC)c1cccc(NC(=O)C=Cc2ccc(C=CC(=O)Nc3cccc(C(=NC)NC)c3)cc2)c1	99% (active)
CC(=O)NC1=NC(C)(C)N(OCCCOc2ccc(Cl)c(Cl)c2)C(NC(C)=O)=N1	94% (active)
CC1c2cccc(O)c2CCN1CCc1ccc(Cl)c(Cl)c1 (stereo not given)	99% (active)
CC1CCCN(C(=O)c2cc(-c3ccccn3)nc3c(Cl)cccc23)C1 (stereo not given)	9%
CCc1cn2c3c(cc(C(=O)N[C@@H](Cc4ccccc4)[C@H](O)CNC4CCCCC4)cc13)N(CC)S(=O)(=O)CC2	98% (active)
COc1ccc2ncc(Cl)c(CCN3CC[C@@H](CNCc4cc5c(cn4)OCS5)C3)c2n1	31%
COc1ccc2nccc(N3CCC(CCNCc4cc5c(cn4)OCCO5)CC3)c2c1	99% (active)

Experiment: HepG2 cytotoxicity, primary screen, cytotoxicity control for P. falciparum antimalarial project, cell-based, ATP luminescence (AID 2303);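 further: 0% = DMSO wells and 100% = digitonin-killed cells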
Details: HepG2 viability, 24-48 h, at 10 µM, stronger effect = higher value

Compound	inhibition
COc1cc(OC)c2c(c1Cl)O[C@]1(C2=O)C(=O)C(Cc2ccccc2)(Cc2ccccc2)C(=O)C[C@H]1C	-12%
CCC(CN1C(=O)C(c2ccccc2)(c2ccccc2)N=C1N)c1ccccc1 (stereo not given)	11%
Cc1cc(N[C@@H](Cc2ccccc2)C(=O)NCc2cccc(F)c2)nc(Nc2ccccc2)n1	20%
Fc1ccc2c(NN=Cc3ccccc3)ccnc2c1	1%
CC(C)CCNC(=O)C1Cc2c([nH]c3cc(Br)ccc23)C2(CCN(CCc3ccccc3)CC2)N1 (stereo not given)	14%
Cc1cccnc1CNc1nccc2c(C)c(C)[nH]c12	27%
CC(C)(C)c1ccc(CN2CCC(NC(=O)c3ccc(-c4cccc(Cl)c4)s3)CC2)cc1	36%
O=C(/C=C/c1ccc(Cl)c(Cl)c1)N1CCC(CNCc2cccc3cc[nH]c23)CC1	1%
Cc1cccc2[nH]c(-c3cccc(-c4ccc(NC(=O)c5cccc(C(N)=O)c5)cc4)c3)nc12	25%
CCN1CCN(CCCNc2ccnc3cc(Cl)ccc23)CC1	7%
Cc1cc(-c2cccc(CNC3CCN(C)CC3)c2)ccc1S(=O)(=O)NC1CCC1	33%
CCOc1c(CNCCCNc2cc(=O)c3ccccc3[nH]2)cc(Br)cc1OC	10%
CCCCCCCCCc1c(C)[nH]c2ccccc2c1=O	-16%
COc1ccc2nccc([C@@H](O)CN3CCC(NCc4cn5cc(F)ccc5n4)CC3)c2c1	19%
CCCN1CCN(Cc2ccc(C(=O)Nc3ccc(Cl)cc3)cc2)CC1	48%
Cc1ccc(NC(=O)Nc2ccc(Cn3ncc(N4CCCNCC4)c(Cl)c3=O)cc2)cc1	35%
COc1ccc(-c2nc(NC(=O)CSc3ccc([N+](=O)[O-])cc3)sc2C)cc1	-6%
CC(=O)N(Cc1nc(-c2cc(Cl)c(Cl)s2)cs1)c1c(C)cccc1C	5%
COc1cc(CNc2ccc(N3CCCC3)cc2)cc(Cl)c1OC	41%
CC(C)(C)C(Cn1ccnc1)NCc1cn[nH]c1-c1ccc(-c2ccccc2)cc1 (stereo not given)	15%

Compound	inhibition
CCCCCN1CCCC(CNS(=O)(=O)c2ccc(C(=O)Nc3ccc(C(F)(F)F)cc3)cc2)C1 (stereo not given)	51% (active)
Oc1ccc2[nH]c(-c3ccc(OC(F)(F)F)cc3)nc2c1CNC1CCCC1	32%
COc1ccc2nccc([C@@H](O)CN3CCC(NCc4cc5cc(Cl)ccc5[nH]4)CC3)c2c1	27%
COC[C@H]1CCCN1Cc1ccc(-c2ccc(-c3nc4ccccc4[nH]3)s2)cc1	18%
CN(C)c1ccc(-c2csc(C(=O)NC3CCN(Cc4ccc(C(C)(C)C)cc4)C3)c2)cc1 (stereo not given)	26%
Cc1[nH]c(C)c(-c2ccc(-c3ccc(OC(F)(F)F)cc3)nc2)c(=O)c1Cl	11%
COc1ccc(CN2CCCN(Cc3cccc(C(=O)Nc4ccc(C)c(F)c4)c3)CC2)cc1	49%
Cc1cc(N[C@@H](CC(C)C)C(=O)NCCOc2ccccc2)nc(NCC2CCCCC2)n1	24%
COc1cc(OC)cc(C(=O)Nc2nc(-c3ccccn3)cs2)c1	47%
CN(C)c1ccc(-c2ccc(C(=O)NC3CCN(Cc4cccc(C(F)(F)F)c4)CC3)s2)cc1	35%
COc1ccc(OCC(=O)Nc2nc(-c3ccc(OC)cc3)c(C)s2)cc1	-3%
Cc1cc(N[C@@H](Cc2ccccc2)C(=O)Nc2ccccc2)nc(NCCc2ccccn2)n1	-3%
CCN(CCCN1CCCCC1)c1cc(C)nc(Nc2ccc(Br)cc2F)n1	32%
CN=C(NC)c1cccc(NC(=O)C=Cc2ccc(C=CC(=O)Nc3cccc(C(=NC)NC)c3)cc2)c1	21%
CC(=O)NC1=NC(C)(C)N(OCCCOc2ccc(Cl)c(Cl)c2)C(NC(C)=O)=N1	65% (active)
CC1c2cccc(O)c2CCN1CCc1ccc(Cl)c(Cl)c1 (stereo not given)	18%
CC1CCCN(C(=O)c2cc(-c3ccccn3)nc3c(Cl)cccc23)C1 (stereo not given)	2%
CCc1cn2c3c(cc(C(=O)N[C@@H](Cc4ccccc4)[C@H](O)CNC4CCCCC4)cc13)N(CC)S(=O)(=O)CC2	8%
COc1ccc2ncc(Cl)c(CCN3CC[C@@H](CNCc4cc5c(cn4)OCS5)C3)c2n1	22%
COc1ccc2nccc(N3CCC(CCNCc4cc5c(cn4)OCCO5)CC3)c2c1	26%

From PubChem BioAssay
